The values that follow come from PubChem BioAssay (NCI).

This is part of a sample that, as a whole, favours compounds with a hit. Of some 83,000 tested, about 20% had one in any assay.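 Interpretation: 100, growth as untreated; towards 0, rising growth inhibition; 0, no net growth; 0 to -100, cell death. Compounds scoring below 10 were considered active.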 Values without a mark were called inactive. The source made the active and inactive calls.

This experiment relates to HCC-2998 colon. Put plainly: NCI-60 one-dose screen, 48 h (100 = growth as untreated, 0 = no growth, -100 = all killed). Particulars: 10 µM unless noted.
Take `Cn1c(=O)c2c(nc(NC3=NS(=O)(=O)c4ccccc43)n2Cc2ccccc2)n(C)c1=O`: the growth is 107%.

With `COc1ccc(C/C(C)=C(/c2ccc(OCCN3CCCCCC3)cc2)c2ccc(OC(=O)NCc3ccccc3)cc2)cc1`, the growth is 89.1%.

Consider `Cn1cc(-c2csc(-c3cn(C(=O)OC(C)(C)C)c4ccccc34)n2)c2ccnc(Cl)c21`, for which the growth was 83.5%.

`CCN(C(=O)N1CCN(c2cc3c(cc2F)c(=O)c(C(=O)O)cn3C2CC2)CC1)c1nc(-c2ccc(C)cc2)cs1`: the growth was 21.1%.

`COC(=O)c1nc(-c2ccccc2)oc1S(=O)(=O)N1CCC(C(N)=O)CC1`: the growth is 104%.

As to `CCCCSCC(=O)c1ccccc1`, the growth is 100%.

For the compound `Cc1ccc(Nc2nc(-c3ccc(F)cc3)c(C#N)c(=O)n2C)cc1`, the growth was 86.2%.

For `COc1cccc(OC)c1Oc1c(-c2nc3ccccc3s2)c(C)nn1-c1ccccc1`, the growth was 81.9%.

`Cc1ccccc1CNc1c2ccccc2nc2ccccc12`: the growth was 16.2%.

`COc1ccc2nc3ccccc3c(NCc3ccc(F)cc3)c2c1`: the growth is -77.6% (active).

As to `O=C1NC(=O)c2c1c1c3ccccc3[nH]c1c1oc3cc(Br)ccc3c21`, the growth was 99.7%.

Turning to `COc1ccc(-c2nnc(SCC(=O)Nc3ccc(/C(C)=N\O)cc3)n2-c2ccccc2)cc1OC`, the growth is 94%.

In the case of `CC1=CCC[C@@H]2C1(C)CC[C@H](C)[C@@]2(C)CC1=CC(=O)C(SC(C)(C)C)=CC1=O` (stereo partly drawn), the growth was 96.8%.

`CCn1cc(CNc2ccc(C(=O)Nc3cc4cc(OC)c(OC)cc4c(C)n3)cc2)c(C)n1`: the growth was 62.2%.

Consider `CCCCN1C(=O)/C(=c2\sc3n(c2=O)NC2C(N=3)N(CC)C(=O)N2CC)c2ccccc21` (stereo not drawn), for which the growth was 64.1%.

As for `NC(=O)c1c(NC(=O)c2ccc(Cl)cc2)sc2c1CCC(=O)C2`, the growth is 104%.

Consider `CC1(C)CC[C@]2(C(=O)O)CC[C@]3(C)C(=CC[C@@H]4[C@@]5(C)C[C@@H](Cc6cn([C@@H]7O[C@H](CO)[C@@H](O)[C@H](O)[C@H]7O)nn6)[C@H](O)C(C)(C)[C@@H]5CC[C@]43C)[C@@H]2C1`, for which the growth was 104%.

As to `CCNCc1ccc(O)c2ncccc12`, the growth is 45.9%.

Regarding `CC(C)c1ccc(C(=O)Nc2sc3cc(O)ccc3c2C#N)cc1`, the growth was 60.3%.

Consider `CCOC(=O)c1c(NC(=O)CSc2n[nH]c3nc4ccccc4n23)sc(CC)c1C`, for which the growth was 105%.

As for `COc1cccc(/C=C/C(=O)c2cc3c(N)c(C(=O)Nc4cccc(Cl)c4C)sc3nc2C)c1`, the growth is -79.8% (active).

Take `Cc1nn(-c2ccccc2)c(N2CCCCC2)c1/C=N/NC(=O)Cn1c(=O)sc2ccccc21`: the growth was 68.4%.

With `COC(=O)Cc1nc(C#N)c(N(C)C)o1`, the growth is 103%.

Regarding `N=C(N)c1ccc(-c2ccc(-c3ccc(Cl)cc3Cl)s2)cc1F`, the growth was -81.7% (active).

As for `C/C(C=O)=C\c1ccc2c(c1)OCO2`, the growth is 108%.

As for `Cc1ccc(/C=C(\C#N)C(=O)Nc2ncc(Cc3cc(Cl)ccc3Cl)s2)o1`, the growth was 29.7%.

Turning to `C[C@@H]1CC[C@@]2(OC1)O[C@H]1C[C@H]3[C@@H]4CC=C5C[C@@H](O[C@@H]6O[C@H](CO)[C@@H](O[C@@H]7O[C@@H](CO)[C@H](O)[C@H]7O)[C@H](O)[C@H]6O[C@@H]6O[C@@H](C)[C@H](O)[C@@H](O)[C@H]6O)CC[C@]5(C)[C@H]4CC[C@]3(C)[C@H]1[C@@H]2C`, the growth was -75.9% (active).

As for `CCOC(=O)c1cn2ncnc(Oc3ccc(NC(=O)NC4CC4)c(F)c3)c2c1C`, the growth was 110%.
